A number with no mark means an inactive call.
test system: Vero E6 infected with SARS-CoV-2; experiment: inhibition of SARS-CoV-2 cytopathic effect; higher = more antiviral protection, active = above 15; settings: 8.33 nM; 48 h

SMILES	inhibition of SARS-CoV-2 cytopathic effect
CCNC(=O)CCC/C=C\C[C@@H]1[C@@H](/C=C/[C@@H](O)CCc2ccccc2)[C@H](O)C[C@@H]1O [bimatoprost]	-0.42%
CCOC(=O)c1ncc2[nH]c3cccc(OC(C)C)c3c2c1C	-1.73%
Cn1c(=O)c2c(ncn2CCOC(=O)C(C)(C)Oc2ccc(Cl)cc2)n(C)c1=O [etofylline-clofibrate]	3.79%
COc1ccc2cc1Oc1ccc(cc1)C[C@H]1c3c(cc4c(c3Oc3cc5c(cc3OC)CCN(C)[C@@H]5C2)OCO4)CCN1C [cepharanthine]	-1.27%
COc1cc(C(=O)N(CC[C@H]2CCCN2C)C/C(C)=C/c2ccccc2F)cc(OC)c1OC (racemic)	-1.9%
CC(C)(C)c1cc(C(C)(C)C)c2c(c1)C(O)(C(F)(F)F)C(=O)O2 (racemic)	2.66%
O=C(O)Cn1c2c(c3cc(F)ccc31)CN(C(=O)c1cccc3ccccc13)CC2 [setipiprant]	-1.86%
O=c1[nH]c(CCl)nc2sc3c(c12)CCCC3	-1.84%
O=C(Nc1ccc(C(=O)O)c(O)c1)c1ccccc1 [benzoylpas]	-2.28%
C/C(=N\c1ccccc1N)c1c(C)cc(=O)n(O)c1O	-2.18%
CNC(=O)c1c(I)c(C(=O)NCC(=O)Nc2c(I)c(C(=O)O)c(I)c(C(=O)NCCO)c2I)c(I)c(N(C)C(C)=O)c1I [ioxaglic-acid]	1.46%
O=C(O)CCC(=O)OC[C@@H](NC(=O)C(Cl)Cl)[C@H](O)c1ccc([N+](=O)[O-])cc1 [chloramphenicol-sodium-succinate]	-0.01%
CC(C)(C#N)c1ccc(N2C(=O)OCc3cnc4ccc(-c5cnc6ccccc6c5)cc4c32)cc1	2.48%
Cc1ccc2c(-c3ccccc3)nc(=O)n(C(C)C)c2c1 [proquazone]	0.21%
Cc1cccc(NC(=O)N[C@@H]2N=C(c3ccccc3)c3ccccc3N(C)C2=O)c1	1.7%
C[C@@H]1CN(c2c(F)c(N)c3c(=O)c(C(=O)O)cn(C4CC4)c3c2F)C[C@H](C)N1 [sparfloxacin]	2.09%
CO[C@@H]1[C@@H](O[C@@H]2O[C@H](C)[C@@H](O[C@H]3C[C@@](C)(O)[C@@H](OC(=O)CC(C)C)[C@H](C)O3)[C@H](N(C)C)[C@H]2O)[C@@H](CC=O)C[C@@H](C)[C@@H](O)/C=C/C=C/C[C@@H](C)OC(=O)C[C@H]1OC(C)=O [josamycin]	0.07%
CCN1CCC[C@H]1CNC(=O)c1c(OC)ccc(Br)c1OC [remoxipride]	2.05%
CC(C)CC(=O)N[C@H](C(=O)N[C@H](C(=O)N[C@@H](CC(C)C)[C@@H](O)CC(=O)N[C@@H](C)C(=O)N[C@@H](CC(C)C)[C@@H](O)CC(=O)O)C(C)C)C(C)C [pepstatin]	0.77%
COc1cc2c(cc1OC)[C@@H](Cc1cc(OC)c(OC)c(OC)c1)[N+](C)(CCCOC(=O)CC/C=C/CCC(=O)OCCC[N+]1(C)CCc3cc(OC)c(OC)cc3[C@H]1Cc1cc(OC)c(OC)c(OC)c1)CC2 (some centres undefined) [mivacurium]	-1.95%
COc1cc2ncnc(Nc3ccc(Cl)cc3F)c2cc1OC	-0.75%
Cn1nnc(-c2ccc(-c3ccc(N4C[C@H](CO)OC4=O)cc3F)cn2)n1 [tedizolid]	1.38%
CCc1c(-c2ccccc2)c(-c2ccccc2)nn1-c1ccccc1-c1cccc(OCC(=O)O)c1	3.84%
COc1cc2c(cc1Cc1cccc(Cl)c1F)c(=O)c(C(=O)O)cn2[C@H](CO)C(C)C [elvitegravir]	1.56%
Cc1ccc2c(c1)[C@]13CCCC[C@@H]1[C@H](C2)N(C)CC3 [dimemorfan]	0.39%
COC(=O)N[C@H](C(=O)N1CCC[C@H]1c1ncc(-c2ccc(-c3ccc(-c4cnc([C@@H]5CCCN5C(=O)[C@@H](NC(=O)OC)C(C)C)[nH]4)cc3)cc2)[nH]1)C(C)C [daclatasvir]	0.14%
COC(=O)Nc1nc2cc(C(=O)c3ccccc3)ccc2[nH]1 [mebendazole]	0.93%
c1ccc(CN(CC2=NCCN2)c2ccccc2)cc1 [antazoline]	-2.45%
C[C@]12C=CC(=O)C=C1CC[C@@H]1[C@@H]2[C@@H](O)C[C@@]2(C)[C@H]1CC[C@]2(O)C(=O)COC(=O)CCC(=O)O [prednisolone-hemisuccinate]	0.74%

Source: the supplement of paper PMC13380429
